Bioassay records deposited in PubChem by several laboratories.
CSC inhib: cancer stem cell viability inhibitors, primary screen, luminescence | cancer stem cell-like cells viability | inhibition, % at 7.5 µM | 300,000 compounds, 1.1% hits | AID 2717, 2010; in the data active = inhibition above about 75%; inconclusive = no clear call, values can overlap the other calls; tested in HMLE shEcad cells
Jurkat NFkB inh: inhibitors of induced NF-kB luciferase reporter, primary screen, TCR NF-kB activation inhibitor project, cell-based, luminescence, uHTS | AID 435003, 2010 | Jurkat, PMA/ionomycin-induced NF-kB luciferase reporter | inhibition, % at 4 µM | 330,000 compounds, 0.53% hits; in the data active = inhibition above about 50%
aSyn 5UTR inh: MLPCN primary screen, SNCA 5' untranslated region. alpha-synuclein 5'UTR reporter, inhibitor activity. inhibition, % (tested at 7.5 µM). 300,000 compounds, 0.82% hits; in the data active = inhibition above about 60%; inconclusive = no clear call, values can overlap the other calls;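 note: H4 neuroglioblastoma cells stably carrying SNCA 5'UTR luciferase fusion; 0% = DMSO wells and 100% = positive control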
697 NFkB inh: inhibitors of PMA/ionomycin-induced NF-kB reporter, 697 cells, primary screen, B-cell NF-kB inhibitor project, cell-based, luminescence, uHTS; 697 B-cell NF-kB luciferase reporter, 16 h; inhibition, % at 4 µM; 330,000 compounds, 0.33% hits; AID 435022, 2010; in the data active = inhibition above about 35%
Gli-Sufu antag: Gli-Sufu pathway antagonists, primary screen, luciferase luminescence, Sufu-KO-LIGHT cells, uHTS. 340,000 compounds, 0.74% hits. inhibition, % at 5 µM. AID 588413, 2011. Sufu-KO-LIGHT fibroblasts, Gli luciferase reporter luminescence;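 active = inhibition above about 55%, limit read from the data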;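 note: 0% = DMSO-treated cells and 100% = wells with medium but no cells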
Mdm2 MdmX PPI: inhibitors of human Mdm2-MdmX association, primary screen, cell-based, luminescence, split luciferase, SaOS-2, uHTS; Protein Mdm4 (Homo sapiens) + E3 ubiquitin-protein ligase Mdm2 (Homo sapiens), …; AID 485346, 2010; SaOS-2 split-luciferase Mdm2/MdmX complementation; 330,000 compounds, 3% hits; inhibition, % at 8 µM;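 active = inhibition of at least 50% at 8 µM in the primary screen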
Target sequence (O15151 whole entry, looked up): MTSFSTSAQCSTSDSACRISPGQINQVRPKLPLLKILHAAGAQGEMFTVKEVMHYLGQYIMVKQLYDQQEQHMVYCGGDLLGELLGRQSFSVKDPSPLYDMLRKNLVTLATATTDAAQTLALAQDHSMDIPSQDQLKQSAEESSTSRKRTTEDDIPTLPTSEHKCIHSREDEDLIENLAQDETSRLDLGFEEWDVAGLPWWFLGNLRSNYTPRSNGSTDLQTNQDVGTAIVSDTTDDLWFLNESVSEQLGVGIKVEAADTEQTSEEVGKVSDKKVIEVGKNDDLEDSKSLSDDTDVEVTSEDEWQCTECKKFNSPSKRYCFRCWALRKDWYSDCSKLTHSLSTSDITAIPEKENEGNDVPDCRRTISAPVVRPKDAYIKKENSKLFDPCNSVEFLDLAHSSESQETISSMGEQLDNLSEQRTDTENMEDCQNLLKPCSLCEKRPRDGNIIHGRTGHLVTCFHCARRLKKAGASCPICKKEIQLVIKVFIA
Target sequence (Q00987 whole entry, looked up): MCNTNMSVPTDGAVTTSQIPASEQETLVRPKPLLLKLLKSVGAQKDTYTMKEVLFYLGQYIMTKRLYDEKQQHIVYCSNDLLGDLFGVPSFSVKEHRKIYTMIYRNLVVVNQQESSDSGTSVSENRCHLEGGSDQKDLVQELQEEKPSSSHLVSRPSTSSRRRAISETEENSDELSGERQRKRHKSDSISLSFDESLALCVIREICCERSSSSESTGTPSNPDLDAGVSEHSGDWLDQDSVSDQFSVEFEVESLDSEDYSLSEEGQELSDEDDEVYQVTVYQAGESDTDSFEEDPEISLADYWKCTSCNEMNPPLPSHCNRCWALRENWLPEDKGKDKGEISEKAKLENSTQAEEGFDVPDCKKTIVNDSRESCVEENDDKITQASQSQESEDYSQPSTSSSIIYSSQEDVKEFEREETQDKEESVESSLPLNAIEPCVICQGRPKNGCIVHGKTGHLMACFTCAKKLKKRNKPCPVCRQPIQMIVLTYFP
Mdm2 MdmX conf: Mdm2-MdmX complex disruptors, retested hits, confirmation, luminescence, single concentration; shares compounds with Mdm2 MdmX PPI; Mdm2-MdmX binding, luminescent assay; inhibition, % at 8 µM; 10,000 compounds, 55% hits; AID 489028, 2010; in the data active = inhibition above about 40%
FLuc counter: full-length luciferase signal inhibition, confirmation, counter-screen for Mdm2/MdmX interaction inhibitor project, cell-based, single concentration, SaOS-2 | AID 504607, 2011 | 6,200 compounds, 77% hits | inhibition, % at 8 µM | SaOS-2 full-length luciferase counterscreen, luminescence | shares compounds with Mdm2 MdmX PPI;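 active = mean inhibition at 8 µM reaching about 37%, which flags the compound as non-specific, limit read from the data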;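 note: p53-null SaOS-2 cells with luciferase driven by a doxycycline-inducible promoter; compound on cells about two nights before reading with doxycycline added after day one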
* marks the source's active call; other numbers are inactive results; u = inconclusive; x = no result given. Only some compounds are listed: those with a hit (about 4.5% of all), similar ones and a draw of the others.

SMILES | CSC inhib | Jurkat NFkB inh | aSyn 5UTR inh | 697 NFkB inh | Gli-Sufu antag | Mdm2 MdmX PPI | Mdm2 MdmX conf | others
CCc1ccc(-c2nc(CN3CCC(C(=O)N4CCN(c5ccccc5)CC4)CC3)c(C)o2)cc1 | 13 | 24 | -9 | 8 | 15 | 53* | 40* | FLuc counter=86*
COCCN(CC(=O)Nc1cccc(S(=O)(=O)N2CCCC2)c1)Cc1nc2ccccc2c(=O)[nH]1 | x | 11 | x | 5 | 5 | 15 | x
CCC(=O)Nc1cccc(C2=NOC3(C2)C[C@@H](C(N)=O)N(C(=O)C(c2ccccc2)c2ccccc2)C3)c1 (stereo partly drawn) | 10 | -1 | 14 | 3 | 8 | 15 | x
CC(C)=CCC/C(C)=C/CC(C)(C)CNCCN1CCNCC1 | 65 | 4 | -64 | -13 | x | 88* | 30
O=C(Nc1ccccc1)Nc1ccc(Br)c(Cl)c1 | 40 | -51 | -126 | -53 | 11 | 87* | 44* | FLuc counter=48*
CCOC(=O)c1c(NC(=O)Cc2cccs2)sc(C(=O)NC2CCCCC2)c1C | 19 | -39 | 0 | -42 | -39 | 66* | 14
FC(F)(F)c1nnc(Nc2ccc(Cl)cc2)s1 | 12 | -7 | -11 | -1 | 16 | 27 | x
Cc1ccc(C(C(=O)NC(C)(C)C)N(Cc2ccccc2)C(=O)c2snc(C(N)=O)c2N)o1 (stereo not drawn) | 5 | 1 | 25 | 2 | 11 | -13 | x
CC(=O)N1CCc2c(sc(NC(=O)CCS(=O)(=O)c3ccc(C)cc3)c2C#N)C1 | 1 | 8 | 14 | 13 | 7 | 52* | 41* | FLuc counter=78*
Cc1cc(C)c2c(n1)sc1c(N3CCCCC3)ncnc12 | 15 | 3 | -37 | -15 | -14 | 5 | x
O=C(NC(NC(=S)Nc1cccc(Cl)c1)C(Cl)(Cl)Cl)OCc1ccccc1 (stereo not drawn) | 116* | -9 | 2 | -32 | -3 | 92* | 55* | FLuc counter=53*
Cc1nc(-c2ccccc2)cc(N2CCCC2)n1 | 2 | 8 | -35 | -1 | -6 | 23 | x
O=C(COC(=O)C1CCN(S(=O)(=O)c2cccs2)CC1)c1cc2ccccc2o1 | -1 | 3 | -5 | 14 | -12 | -12 | x
O=C1Nc2ccccc2C1=Nc1ccc2[nH]c3ccccc3c2c1 | x | x | x | x | 12 | x | x
Cc1ccccc1C(=O)N1CCN(c2ccc(NC(=S)NC(=O)c3cccs3)cc2)CC1 | 49 | 12 | 54 | -36 | -15 | 53* | 40 | FLuc counter=75*
Cc1ccccc1NS(=O)(=O)c1ccc2c3c(cccc13)C(=O)N2C | -10 | -11 | 7 | 31 | 22 | 53* | 49* | FLuc counter=100*
Cc1ccc(NCc2ccc(O)c3ncccc23)cc1 | 18 | 13 | 14 | -34 | -10 | 76* | 71* | FLuc counter=66*
Cn1c(=O)[nH]c(=O)c2c1nc([N+](=O)[O-])n2Cc1ccccc1 | 49 | 10 | -42 | 6 | -1 | 96* | 79* | FLuc counter=56*
Cc1ccc(S[C@@H](CCN2CC[C@H](O)CCC2=O)c2ccccc2)cc1 | 1 | 11 | -1 | 7 | -3 | -8 | x
Cc1cc(NC(=O)C(C)Sc2nc(-c3cccs3)nc3ccccc23)no1 (stereo not drawn) | x | 42 | x | -6 | 6 | 84* | 52* | FLuc counter=68*
O=C(COc1ccc(Cl)cc1Cl)N1CCCN(C(=O)COc2ccc(Cl)cc2Cl)CC1 | 38 | -1 | 24 | 22 | -3 | 59* | 21
Cc1ccc(N/N=C2\CC(=O)c3ccccc32)cc1Cl | 77* | 8 | -59 | 14 | x | 58* | 6
CCOC(=O)N1CCN(S(=O)(=O)c2ccc(C(=O)Nc3nc4c(s3)CC(C)CC4)cc2)CC1 (stereo not drawn) | -8 | -11 | 23 | -29 | -13 | 78* | 21
O=C(NC(=S)NNC(=O)c1ccccc1O)c1cccs1 | x | 1 | -38 | -17 | -9 | 32 | x
O=C(Cc1cccs1)NCCSc1c(-c2ccc(Cl)cc2)[nH]c2ccccc12 | 71 | 6 | -21 | -4 | -1 | 77* | 25
SMILES | CSC inhib | Jurkat NFkB inh | aSyn 5UTR inh | 697 NFkB inh | Gli-Sufu antag | Mdm2 MdmX PPI | Mdm2 MdmX conf | others
CCc1ccc(-c2cc(C)no2)cc1S(=O)(=O)N1CCN(c2ccc(F)cc2)CC1 | 14 | 38 | 3 | -57 | 4 | 36 | x
CC(=O)Nc1ccc2nc(NC(=O)c3ccc([N+](=O)[O-])o3)sc2c1 | 38 | -22 | -100 | -15 | 5 | 10 | x
Cc1c(C(=O)NCCC2=CCCCC2)oc2ccc(S(=O)(=O)N3CCOCC3)cc12 | 16 | 8 | x | -11 | 20 | 54* | 34
COc1ccc(NC(=S)NC(NC(=O)/C=C/c2ccccc2)C(Cl)(Cl)Cl)cc1 (stereo not drawn) | 14 | -6 | -15 | -18 | -14 | 39 | x
C=CCCC(=O)NC1CC(C)(C)Cc2c1cnn2-c1ccc(OC)cc1 (stereo not drawn) | -8 | -2 | -7 | -9 | 14 | 3 | x
COc1ccc([N+](=O)[O-])c(S(=O)(=O)c2ccc(Cl)cc2)n1 | 39 | 13 | -23 | 17 | 4 | 97* | 95* | FLuc counter=52*
CC(C)c1ccc(/C=N/NC(=O)c2nnn(-c3nonc3N)c2CN(C)C2CCCCC2)cc1 | 16 | 11 | -26 | -9 | -11 | 38 | x
CCS(=O)(=O)c1nc(S(=O)(=O)c2ccc(Cl)cc2)c(N2CCOCC2)s1 | -4 | 9 | -5 | 6 | -1 | 45 | x
O=C(CN1C(=O)CSc2ccc(S(=O)(=O)N3CCOCC3)cc21)NCc1cccnc1 | -10 | 14 | 26 | 3 | -7 | -4 | x
CCC(CC)C(=O)Nc1cc(C)cc(C)c1 | -10 | 6 | 9 | -2 | -1 | -26 | x
Cc1c(Cc2ccc3c(c2)OCO3)sc(NC(=O)c2ccc3ccccc3c2)c1C(N)=O | 30 | -19 | -80 | 3 | -7 | 80* | -11
C[n+]1ccccc1/C=C1\Sc2ccccc2N1CCO | -13 | -1 | 5 | -2 | 21 | 4 | x
CCOC(=O)c1c(CSc2ccccc2)oc2ccc(O)cc12 | 23 | 6 | 4 | -29 | 0 | -5 | x
Nc1ccc(C(=O)NN2C(=O)[C@H](Cl)C2c2ccc(Cl)cc2)cc1 (stereo partly drawn) | x | x | x | x | 10 | x | x
O=C(Nc1nc2cc3c(cc2s1)OCCO3)C1=COCCO1 | 13 | 37 | 99* | 4 | 49 | 87* | 83* | FLuc counter=39*
